A short description of assay [1]: Quantitative High-Throughput drug screen in 47 multiple myeloma cell lines against the NCATS MIPE library collection: MM1R_ATCC cell viability assay (AID 1918981). Also: nearly all actives have a fitted effect of over 35% in size. In outline: (§1)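 qHTS format: cells plated (500/well), pin-dosed with MIPE 4.0 compounds, kept 48 h at 37 °C. Readout was CellTiter-Glo luminescence, median RLU.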
Assay [2] is described as follows: Quantitative High-Throughput drug screen in 47 multiple myeloma cell lines against the NCATS MIPE library collection: KMS28PE_JCRB cell viability assay (AID 1918983). Also: nearly all actives have a fitted effect of over 35% in size. The gist of the method: as §1
Assay [3] can be described thus: Quantitative High-Throughput drug screen in 47 multiple myeloma cell lines against the NCATS MIPE library collection: L363_DSMZ cell viability assay (AID 1918984). Also: nearly all actives have a fitted effect of over 40% in size. The settings on record: L363 myeloma viability, CellTiter-Glo ATP luminescence, 48 h; viability (% of control): at 45.8 µM (top of the series). The gist of the method:
as §1
(Cellular ATP, detected with luciferase, serves as a proxy for viable cell number.)

A short description of assay [4]: Quantitative High-Throughput drug screen in 47 multiple myeloma cell lines against the NCATS MIPE library collection: OPM1_PLB cell viability assay (AID 1918989). Also: nearly all actives have a fitted effect of over 40% in size. The gist of the method:
as §1

The nature of assay [5]: Quantitative High-Throughput drug screen in 47 multiple myeloma cell lines against the NCATS MIPE library collection: KMS34_JCRB cell viability assay (AID 1918985). Also: nearly all actives have a fitted effect of over 40% in size. In outline:
as §1

A short description of assay [6]: Quantitative High-Throughput drug screen in 47 multiple myeloma cell lines against the NCATS MIPE library collection: OCIMY7_PLB cell viability assay (AID 1918987). Also: nearly all actives have a fitted effect of over 65% in size. The following applies: OCI-MY7 myeloma viability, CellTiter-Glo ATP, 48 h; viability (% of DMSO): at 45.8 µM (top of the series). The gist of the method:
as §1

Assay [7] can be described thus: Quantitative High-Throughput drug screen in 47 multiple myeloma cell lines against the NCATS MIPE library collection: OCIMY5_PLB cell viability assay (AID 1918988). Also: nearly all actives have a fitted effect of over 65% in size. The gist of the method: as §1
Assay [8] in a line: Quantitative High-Throughput drug screen in 47 multiple myeloma cell lines against the NCATS MIPE library collection: LP1_DSMZ cell viability assay (AID 1918982). Also: nearly all actives have a fitted effect of over 35% in size. In outline: as §1

Records with an inconclusive call do not appear. Active and inactive are the calls of the source. Calls follow the shape of the dose curve; as a rule, active = well fitted cell-killing curve with a large enough effect; inconclusive = small, poorly fitted or top-dose-only effect, or effect the other way; inactive = no such curve, though single readings can be large or run the other way.
Potency is read from the fitted curve at half-maximal effect.

As to `CN1CC(=O)N2C(Cc3c([nH]c4ccccc34)[C@H]2c2ccc3c(c2)OCO3)C1=O` (stereo not given in full), the Potency result in assay [1], in assay [2], in assay [3] and in assay [4] was “inactive” each time.
Consider `CO[C@@H]1C(N(C)C(=O)c2ccccc2)C[C@H]2O[C@]1(C)n1c3ccccc3c3c4c(c5c6ccccc6n2c5c31)C(=O)NC4=O` (stereo not given in full), for which the Potency was 3.32 µM (active) in assay [5], 0.935 µM (active) in assay [6], 5.26 µM (active) in assay [7] and 4.18 µM (active) in assay [4].
For the molecule `COc1cc(Cl)cn2c(-c3cccc(NC4CNC4)n3)cnc12`, the Potency in assay [1] was 16.6 µM (active); in assay [2], 20.9 µM (active); in assay [6] it was 9.35 µM (active); in assay [7] it was 13.2 µM (active).
For the molecule `Cc1ccc2c(c1)C(=O)[C@]1(O)CCN(c3ccccc3)C1=N2`, the Potency entry in assay [3] and in assay [4] was “inactive” in each case. For the same molecule, in assay [5], the Potency was 1.48 µM (active).
As for `Cc1cnc(Nc2cccc(CN3CCOCC3)c2)nc1Nc1cccc(S(=O)(=O)NC(C)(C)C)c1`, the Potency in assay [1] is 10.5 µM (active); in assay [2], 14.8 µM (active); in assay [3] it was 5.26 µM (active); in assay [5], 3.32 µM (active); in assay [6], 1.05 µM (active); in assay [7], 3.72 µM (active). Also, the Potency in assay [4] is 1.48 µM (active).
Regarding `CCC[C@@H](NC(=O)[C@@H]1[C@H]2CCC[C@@H]2CN1C(=O)[C@@H](NC(=O)[C@@H](NC(=O)c1cnccn1)C1CCCCC1)C(C)(C)C)C(=O)C(=O)NC1CC1`, the Potency in assay [1] was 18.7 µM (active); in assay [2], 16.6 µM (active); in assay [7], 16.6 µM (active).
On to `Nc1nc(Cl)nc2c1ncn2[C@@H]1O[C@H](CO)[C@@H](O)[C@H]1F`, for which the Potency in assay [2] was 0.0418 µM (active); in assay [3], 0.0526 µM (active); in assay [7], 0.0743 µM (active); in assay [4] it was 1.48 µM (active).
As to `COc1cc2nccc(Oc3ccc(NC(=O)Nc4ccc(F)cc4F)c(F)c3)c2cc1OC`, the Potency was 9.35 µM (active) in assay [8], 6.62 µM (active) in assay [2] and 1.87 µM (active) in assay [7]. In addition, the Potency result in assay [3] is “inactive”.
Regarding `Clc1ccc(COC(Cn2ccnc2)c2ccc(Cl)cc2Cl)c(Cl)c1` (stereo not given), the Potency was 23.5 µM (active) in assay [1], 20.9 µM (active) in assay [3], 26.4 µM (active) in assay [7] and 18.7 µM (active) in assay [4].
As for `CCOC(=O)N1c2ccc(C(F)(F)F)cc2[C@@H](N(Cc2cc(C(F)(F)F)cc(C(F)(F)F)c2)C(=O)OC)C[C@H]1CC`, the Potency in assay [1] is 2.96 µM (active); in assay [2], 4.69 µM (active); in assay [5], 5.26 µM (active); in assay [7], 4.69 µM (active); in assay [4], 3.32 µM (active). In addition, the Potency entry in assay [3] and in assay [6] was “inactive” throughout.
On to `CN(C)c1ccccc1CN1CCCN(Cc2ccccc2N(C)C)C1c1ccncc1`, for which the Potency is 23.5 µM (active) in assay [2], 20.9 µM (active) in assay [7] and 20.9 µM (active) in assay [4].
Take `COc1cc(C=CC(=O)O)ccc1O`: the Potency result in assay [1], in assay [2], in assay [5] and in assay [7] was “inactive” each time.
For the molecule `Cn1c(=O)c(-c2c(Cl)cccc2Cl)cc2cnc(Nc3cccc(C(=O)O)c3)nc21`, the Potency was 9.35 µM (active) in assay [1], 0.59 µM (active) in assay [3] and 13.2 µM (active) in assay [7]. Also, the Potency entry in assay [4] was “inactive”.
In the case of `Cc1ccc(NC(=O)c2ccc(CN3CCN(C)CC3)cc2)cc1Nc1nc(-c2cccnc2)cs1`, the Potency is 16.6 µM (active) in assay [2]; 9.35 µM (active) in assay [3]; 14.8 µM (active) in assay [6]; 23.5 µM (active) in assay [7]; 9.35 µM (active) in assay [4].
On to `CC1(COc2ccc3c(c2)ncn3-c2ccc3cccc(N4CCC(N)CC4)c3n2)COC1`, for which the Potency in assay [8] was 1.18 µM (active); in assay [2], 0.59 µM (active); in assay [5], 1.05 µM (active); in assay [6], 0.059 µM (active); in assay [4], 0.0235 µM (active).
Turning to `C[C@@H](O[C@H]1OCCN(Cc2n[nH]c(=O)[nH]2)[C@@H]1c1ccc(F)cc1)c1cc(C(F)(F)F)cc(C(F)(F)F)c1`, the Potency in assay [8] is 23.5 µM (active); in assay [3], 4.69 µM (active); in assay [5], 20.9 µM (active); in assay [7], 23.5 µM (active); in assay [4], 23.5 µM (active).
Regarding `N#CC1(c2cccc(C(=O)Nc3cc(Oc4ccc5nc(NC(=O)C6CC6)sc5n4)ccc3F)c2Cl)CC1`, the Potency in assay [1] was 14.8 µM (active). Also, the Potency entry in assay [5] was “inactive”.
For the molecule `Cc1ccc(S(=O)(=O)OCC(=O)Nc2ccc(C(=O)O)c(O)c2)cc1`, the Potency result in assay [8] and in assay [4] was “inactive” throughout. Further, in assay [7], the Potency was 18.7 µM (active).
On to `CCc1cccc(CC)c1NC(=O)N1Cc2[nH]nc(NC(=O)c3ccc(N4CCN(C)CC4)cc3)c2C1`, for which the Potency in assay [1] was 14.8 µM (active); in assay [2], 14.8 µM (active); in assay [6] it was 10.5 µM (active); in assay [7], 1.66 µM (active); in assay [4] it was 0.833 µM (active).
Turning to `COc1nccc(-c2c(-c3ccc(F)cc3)ncn2C2CCNCC2)n1`, the Potency result in assay [8] was “inactive”. Further, the Potency in assay [2] is 13.2 µM (active); in assay [7], 16.6 µM (active).
`CCC(=O)OCC(=O)[C@@]1(OC(=O)CC)[C@@H](C)C[C@@H]2[C@H]3CCC4=CC(=O)C=C[C@]4(C)[C@@]3(F)[C@@H](O)C[C@@]21C`: the Potency is 1.05 µM (active) in assay [3] and 14.8 µM (active) in assay [4].
`O=C(O)CCNc1cc(N2CCc3ccccc3CC2)nc(-c2ccccn2)n1`: the Potency entry in assay [8] was “inactive”. Moreover, the Potency in assay [7] is 23.5 µM (active); in assay [4] it was 5.26 µM (active).
Regarding `Cc1cccc2c1CC[C@H](CN1CCC(c3c(Cl)cccc3Cl)CC1)C[C@@H]2O`, the Potency is 2.64 µM (active) in assay [7] and 18.7 µM (active) in assay [4].
For `FC(F)(F)c1ccc(C=Cc2nc(COc3ccc(CCCCn4ccnn4)cc3)co2)cc1`, the Potency in assay [2] was 0.132 µM (active); in assay [3], 0.001 µM (active); in assay [6], 0.132 µM (active); in assay [7] it was 0.0166 µM (active); in assay [4], 0.187 µM (active).

These data come from PubChem BioAssay (NCATS).
